Measurements as given in PubChem BioAssay AID1347074 (Center for Chemical Genomics, University of Michigan, 2019).
The whole screen tested about 47,000 compounds, of which about 2,800 (6%) were called active. The entries come from a sample that favours actives as a whole. Unmarked numbers belong to inactive results. No stated cut-off is given here; in the data, active means z-score above about 3 (passing the limit was not always enough); inactive means the rest.

Target: Endoribonuclease Dicer (Homo sapiens) (UniProt Q9UPY3)
Test: inhibitors of Dicer pre-microRNA processing, primary screen, biochemical, cat-ELCCA, chemiluminescence (AID 1347074);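 further: plate controls were vehicle for no effect and no enzyme for full effect; higher signal means more uncleaved substrate so more Dicer inhibition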
Settings: cat-ELCCA pre-miR-21 Dicer processing, at 25 µM, stronger effect = higher value

Chain of Endoribonuclease Dicer (Homo sapiens) (Q9UPY3 whole entry, looked up): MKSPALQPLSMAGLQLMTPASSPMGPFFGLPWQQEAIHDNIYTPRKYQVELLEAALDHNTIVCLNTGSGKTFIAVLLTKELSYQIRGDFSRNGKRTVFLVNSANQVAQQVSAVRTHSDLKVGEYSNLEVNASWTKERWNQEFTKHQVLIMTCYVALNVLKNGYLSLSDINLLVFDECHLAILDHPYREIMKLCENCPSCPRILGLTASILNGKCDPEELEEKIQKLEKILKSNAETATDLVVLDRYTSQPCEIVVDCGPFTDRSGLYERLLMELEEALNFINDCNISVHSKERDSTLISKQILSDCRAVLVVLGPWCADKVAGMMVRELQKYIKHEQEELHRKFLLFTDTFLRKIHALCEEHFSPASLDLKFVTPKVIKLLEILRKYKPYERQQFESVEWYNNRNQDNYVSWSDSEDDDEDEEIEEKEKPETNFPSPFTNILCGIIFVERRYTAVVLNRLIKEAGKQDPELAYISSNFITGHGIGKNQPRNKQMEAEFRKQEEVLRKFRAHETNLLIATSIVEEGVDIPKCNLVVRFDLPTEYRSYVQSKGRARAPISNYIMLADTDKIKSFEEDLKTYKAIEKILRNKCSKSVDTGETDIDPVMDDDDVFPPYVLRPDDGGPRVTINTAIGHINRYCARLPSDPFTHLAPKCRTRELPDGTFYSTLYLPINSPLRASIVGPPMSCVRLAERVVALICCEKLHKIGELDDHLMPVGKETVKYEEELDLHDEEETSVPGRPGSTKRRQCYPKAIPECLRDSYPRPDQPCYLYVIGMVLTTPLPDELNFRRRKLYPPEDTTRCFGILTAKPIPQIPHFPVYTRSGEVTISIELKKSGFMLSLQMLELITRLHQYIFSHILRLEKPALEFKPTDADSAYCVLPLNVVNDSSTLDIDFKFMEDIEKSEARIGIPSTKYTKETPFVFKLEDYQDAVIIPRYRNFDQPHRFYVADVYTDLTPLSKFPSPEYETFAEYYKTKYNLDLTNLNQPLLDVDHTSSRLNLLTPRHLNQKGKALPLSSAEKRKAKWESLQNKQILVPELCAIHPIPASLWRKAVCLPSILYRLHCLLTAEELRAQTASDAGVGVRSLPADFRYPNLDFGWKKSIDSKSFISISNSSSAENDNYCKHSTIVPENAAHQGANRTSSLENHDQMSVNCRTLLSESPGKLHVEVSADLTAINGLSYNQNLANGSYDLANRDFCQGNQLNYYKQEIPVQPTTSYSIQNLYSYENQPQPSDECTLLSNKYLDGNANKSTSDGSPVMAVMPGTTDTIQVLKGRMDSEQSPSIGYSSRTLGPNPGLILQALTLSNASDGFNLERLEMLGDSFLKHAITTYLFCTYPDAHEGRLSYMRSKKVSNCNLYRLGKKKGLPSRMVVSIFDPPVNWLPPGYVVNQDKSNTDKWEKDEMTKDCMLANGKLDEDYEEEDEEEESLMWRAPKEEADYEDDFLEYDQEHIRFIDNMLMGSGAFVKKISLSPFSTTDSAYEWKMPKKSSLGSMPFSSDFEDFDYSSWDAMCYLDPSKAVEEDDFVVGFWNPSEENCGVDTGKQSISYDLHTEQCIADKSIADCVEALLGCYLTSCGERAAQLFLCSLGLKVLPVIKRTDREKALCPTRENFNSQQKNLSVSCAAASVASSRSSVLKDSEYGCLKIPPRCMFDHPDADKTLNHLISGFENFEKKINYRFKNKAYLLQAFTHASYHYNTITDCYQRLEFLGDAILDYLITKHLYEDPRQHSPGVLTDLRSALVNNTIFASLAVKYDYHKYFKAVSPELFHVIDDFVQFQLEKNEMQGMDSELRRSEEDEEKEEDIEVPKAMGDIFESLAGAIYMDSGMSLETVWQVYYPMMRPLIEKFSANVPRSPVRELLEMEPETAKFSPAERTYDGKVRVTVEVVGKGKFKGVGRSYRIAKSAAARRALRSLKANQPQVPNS

SMILES	z-score
CCCc1ccc(C(=O)NNc2ccc(C)cc2C)cc1	4.39 (active)
COc1nc(NC(C)(C)C)nc(Oc2ccc(=O)[nH]n2)n1	-0.91
O=C1CC(c2ccccc2)Cc2nc(N3CCN(Cc4ccc5c(c4)OCO5)CC3)ncc21 (configuration not stated)	-1.59
Cn1c(-c2ccccc2)nc2c(c1=O)C1(CCCCC1)Cc1ccccc1-2	-0.41
CCCCSc1nnc2c(n1)OC=Nc1ccc(Br)cc1-2	1.93
Cc1nn(Cc2ccc(C(=O)NCc3ccccn3)o2)c(C)c1[N+](=O)[O-]	1.35
O=C(Nc1cc(C(F)(F)F)cc(C(F)(F)F)c1)c1csc([N+](=O)[O-])c1	1.87
Cc1cc(=O)[nH]c(SCc2cn3c(C)cc(C)nc3n2)n1	2.76
O=C(CN1C(=O)c2ccccc2S1(=O)=O)NC1CCCCC1	1.13
COc1cccc(C2Nc3cccc4cccc(c34)N2)c1OC	3.14 (active)
Cc1ccc(O)c(-c2cnc3ccccc3n2)c1	-1.69
O=C(CSc1nc2ccccc2nc1N1CCCC1)N1CCN(c2ccccc2)CC1	1.57
COc1ccc(C2N3CC4(C)CN2CC(C)(C3)C4)cc1 (configuration not stated)	1.02
Nc1cccc2c(S(=O)(=O)N3CCCCC3)cccc12	-1.6
COC(=O)c1ccc([C@@H]2Nc3ccc(F)cc3[C@@H]3C=CC[C@@H]32)cc1	0.68
COc1ccc(CCNC(N)=O)cc1OC	5.13 (active)
Cc1ccccc1CN1C=C(C(N)=O)C(C(F)(F)F)CC1 (configuration not stated)	-0.6
NC(=O)CN1C(=O)C(O)(CC(=O)c2ccc3c(c2)CCCC3)c2ccccc21 (configuration not stated)	-1.03
CCC(C)c1ccc(O)c(/C=N/Nc2ccccc2)c1 (configuration not stated)	6.05 (active)
O=C(OCCN1CCCCC1)C1COc2ccccc2O1 (configuration not stated)	3.41 (active)
O=[N+]([O-])c1cccc(C2CC(c3ccccc3)=Nc3ccccc3S2)c1 (configuration not stated)	-1.81
O=c1c2cc(-c3ccccc3)sc2n(Cc2ccccc2Cl)c(=O)n1-c1ccccc1	0.38
COC(=O)c1c(NC(=O)CCCOc2ccc(Cl)cc2)sc2c1CCCC2	4.01 (active)
O=[N+]([O-])c1cc(Br)cnc1Sc1n[nH]c(-c2cccs2)n1	-0.81
O=C(NCc1ccccc1)c1cc2sccc2s1	3.86 (active)

SMILES	z-score
O=C(CSc1nc(-c2ccc(F)cc2)cc(C(F)(F)F)n1)N1CCOCC1	-0.77
CSCC(CSC)OC(=O)NC(=O)c1c(Cl)cccc1Cl	-0.86
O=C(CC1(O)C(=O)Nc2ccccc21)c1ccc(F)cc1 (configuration not stated)	-0.42
N#CC1=C(N)Oc2cc(O)ccc2C1c1cccc(Br)c1 (configuration not stated)	-2.59
COc1cccc(C2Oc3ccccc3C3CC(c4ccccc4O)=NN32)c1OC (configuration not stated)	6.13
Cc1nc(-c2ccc(C(F)(F)F)cc2)[nH]c(=O)c1Oc1ccc(Cl)cc1Cl	0.23
CCCN1C(=O)C2(/C(=C(/O)c3ccc(F)cc3)C(=O)C(=O)N2CCCN(C)C)c2ccccc21 (configuration not stated)	-0.34
CCCCNC(=O)Nc1onc(-c2c(Cl)cccc2Cl)c1C(=O)OC	0.02
Cc1cc(C)c(C#N)c(Nc2cccc(Br)c2)n1	0.66
O=C1/C(=C/c2cc(Br)cs2)Cc2ccccc21	-0.91
COc1ccc(OCCn2cc(C(=O)C3CC3)c3ccccc32)cc1	3.94 (active)
NC1=NC(c2cc(F)cc(F)c2)n2c(nc3ccccc32)N1 (configuration not stated)	-1.88
Cc1ccc(NC(=O)C/C(N)=N/O)cc1Cl	1.48
O=S(=O)(c1ccc(C2Nc3ccc(Cl)cc3C3C=CCC32)cc1)N1CCOCC1 (configuration not stated)	-0.43
Cc1oc(C(C)(C)C)cc1C(=O)Nc1ccc(SCc2cccc(Cl)c2F)cc1	-1.58
Cc1ccc(N2C(=O)c3oc4cc(C)c(C)cc4c(=O)c3C2c2ccc(O)cc2)nc1 (configuration not stated)	0.43
Cc1nc2cc(CO)ccc2n1-c1ccccc1	-1.15
O=C1C(=O)N(c2cccnc2)C(c2ccc(Br)cc2)/C1=C(\O)c1ccc(Cl)cc1 (configuration not stated)	0.32
Cc1sc2nc(-c3ccccc3F)oc(=O)c2c1C	3.11 (active)
COc1ccc(-c2cc(C)nc3nc(N)nn23)cc1	-1.68
CC(=O)N1[C@@H](c2ccc(C)cc2)SC(C)(C)[C@@H]1C(=O)O	4.5 (active)
N#Cc1cccc(CSc2ncnc(N)n2)c1	3.87 (active)
CC1=N/C(=C/c2ccccc2Cl)C(=O)O1	3.5 (active)
CN(C)c1ccc(C(=S)c2ccc(N(C)C)cc2)cc1	0.42
Brc1cccc(CN2CCN(Cc3cccnc3)CC2)c1	1.06

SMILES	z-score
COC(=O)c1ccc(S(=O)(=O)NCc2ccccc2)n1C	1.21
COC(=O)C(Cc1c[nH]c2ccccc12)NC(=O)CN1CCCCC1 (configuration not stated)	4.61 (active)
CSc1n[nH]c(N)c1-c1ccccn1	6.44 (active)
CS(=O)(=O)N(CC(=O)O)c1cccc2ccccc12	-1.7
CC12c3ccccc3C(c3ccccc31)C1C(=O)N(c3ccc(C(=O)O)cc3)C(=O)C12 (configuration not stated)	0.79
O=C(Nc1cccc(Br)c1)c1csc2c1CCCC2	5.59 (active)
COC(=O)C(C)N(C#N)c1nc(N(C)C)nc(N(C)C)n1 (configuration not stated)	5.93 (active)
Cc1onc(-c2c(Cl)cccc2Cl)c1C(=O)NN(C)c1ccc([N+](=O)[O-])cn1	0.9
O=C(O)c1ccc(N2C(=O)CC(N3CCCCC3)C2=O)cc1 (configuration not stated)	-0.35
COc1cccc(OC)c1C(=O)NC(=O)Nc1c(C)cc(Br)cc1C	-0.89
CCCCCc1c(C)nc(N2CCN(Cc3ccc4c(c3)OCO4)CC2)[nH]c1=O	3.11 (active)
O=C(O)/C=C/C(=O)N1CCN(c2nccc(C(F)(F)F)n2)CC1	0.2
OCC(O)Cn1c2ccccc2c2ccccc21 (configuration not stated)	-0.45
COc1cc(C(=O)NCC2CCCO2)c(OC)cc1C(=O)NCC1CCCO1 (configuration not stated)	1.74
Oc1ccccc1C=NCCCN=Cc1ccccc1O	4.14 (active)
CCOC(=O)Cc1csc(NC(=O)Nc2cccc3ccccc23)n1	6.9
NNC(=O)Cn1nnc(-c2cccc(Cl)c2Cl)n1	7.9
O=C(O)C1Nc2ccc(Cl)cc2C2C=CCC12 (configuration not stated)	15.4 (active)
Cc1cc(C)c2c(N)c(C(=O)NNC(=S)Nc3ccccc3)sc2n1	5.62 (active)
Cc1ccc(C)c(-c2nc(C)sc2CC(=O)O)c1	0.81
Cc1nn(-c2ccc(N3CCOCC3)nn2)c(=O)c2ccccc12	-0.81
Cc1ccc(S(=O)(=O)Nc2ccc(F)cc2NS(=O)(=O)c2ccc(C)cc2)cc1	15.1 (active)
Cc1ccc2c(c1)sc1ncc(NC(=O)c3ccc(C(C)(C)C)cc3)c(=O)n12	-1.01
COc1cc2c(cc1OC)C(C)N(Cc1cc(C)c(O)c(C)c1)CC2 (configuration not stated)	-0.23
O=C(O)CSCC(=O)Nc1ccccc1Sc1ncnc2cc(-c3ccccc3)sc12	-0.26

SMILES	z-score
CC(C)OC(=O)C1C(=O)CC(C)(O)C(C(=O)OC(C)C)C1c1ccc(Br)cc1 (configuration not stated)	-1.31
CCCc1nnc2n1Nc1nc3ccccc3nc1S2	0.21
C/C(=N\NS(=O)(=O)c1ccc(Cl)cc1)c1cc(-c2ccccc2)no1	-0.51
Cc1cc(C)c2c(n1)sc1c(=O)n(/N=C/c3ccc4c(c3)OCO4)c(C)nc12	-0.06
COc1ccc(-c2nn3c(-c4ccc(OC)cc4)nnc3c3ccccc23)cc1	3.15 (active)
O=C1CC(Cc2ccc(Cl)cc2)C(=O)N1c1ccccc1 (configuration not stated)	0.01
O=C1c2cccnc2C(=O)N1c1ccc(-c2nc3ccccc3o2)cc1	2.88
COC(=O)c1cc(OC)c(OC)cc1N1C(=O)c2ccccc2C1=O	0.34
CC1(C)N=C(N)N=C(N)N1c1ccccc1C(F)(F)F	1.59
CCc1c(C)nc2cc(-c3ccc(Br)cc3)[nH]n2c1=O	1.4
CC1=C(C(N)=O)C(c2ccc(F)cc2)n2nnnc2N1 (configuration not stated)	-0.27
O=C1CC(=O)CC(c2cccc(Cl)c2)C1	-0.3
NC(=O)C1CCN(C(=O)C2CC(c3ccc(Cl)cc3)=NO2)CC1 (configuration not stated)	-1.13
COc1ccc(Nc2nc3ccccc3nc2NS(=O)(=O)c2ccccc2)cc1OC	1.78
CSc1scc(NC(=O)Nc2cc(Cl)cc(Cl)c2)c1S(=O)(=O)C(C)C	30.2 (active)
CCOC(=O)c1c(C)[nH]c(=O)c([N+](=O)[O-])c1O	0.2
O=C(Nc1ccc(F)cc1)Nc1nnc(C2CC2)s1	0.03
COc1ccc(-c2noc(-c3ccc(Br)cc3)n2)cc1	1.15
O=C(CSCc1c(F)cccc1Cl)NCc1ccc2c(c1)OCO2	1.3
O=C(O)Cc1ccc(-c2ccccc2)cc1	-0.37
CC(C)N(CCC#N)CN1C(=O)c2ccccc2C1=O	1.63
Cc1cc(C)n(C(=O)COc2ccc3ccccc3c2Br)n1	2.85
